Shiga inhibitor: blocks Shiga toxin action in Vero cells; Vero cells, Shiga toxin protein synthesis inhibition reporter; inhibition, % at 38.7 µM; hit rate 9.2% among 290,000; AID 2315; in the data active = inhibition mostly above about 28%, no sharp cut-off; inactive = mostly below about 43%
Pf growth 48h: P. falciparum growth inhibition at 48 hours (one generation); P. falciparum luciferase growth in erythrocytes, 48 h; Potency, µM (titrated, usually from 28.7 µM), actives largely listed as inhibitors; hit rate 5.9% among 310,000
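Growth was read as firefly luciferase luminescence after a 48 h, 37 C, 5% CO2 exposure of compounds to reporter-bearing P. falciparum cultures (0.1% parasitemia, 2% hematocrit final) in Albumax-supplemented RPMI 1640.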
Cycloheximide cs: affects cycloheximide protein synthesis inhibition readout, counter-screen; cell reporter, cycloheximide protein synthesis inhibition counterscreen; max response, %; hit rate 12% among 300,000; AID 2314; in the data active = max response mostly above about 13%, no sharp cut-off; inactive = mostly below about 14%; also: read at 38.3 µM for the half of the compounds with a filed dose
NS1 inh: influenza NS1 inhibition; hit rate 0.4% among 270,000; Potency, µM (highest dose often 46.1 µM); calls by dose curve; also: actives are rising curves; nearly all actives have a fitted effect of over 50% in size
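Read-out: OD600 growth recovery of NS1-expressing budding yeast. Cells grown overnight at 30C in -URA glucose medium, washed, resuspended and diluted 1:100 in 2% galactose assay medium, pH 6.0. Same strain lacking NS1 served as positive control.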
Pf growth 96h: inhibits malaria parasite growth, 96 h. P. falciparum luciferase reporter growth, 96 h. AID 504834. hit rate 6.9% among 320,000. Potency, µM (titrated, usually from 28.7 µM), hits mostly inhibitors
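Erythrocytes infected with luciferase-expressing P. falciparum were dispensed at 2% hematocrit and 0.05% parasitemia (final), then incubated with compounds 96 hours at 37 C in 5% CO2. Luminescence after detection reagent addition reported growth.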
Each line names hits and unclear results; the compound was inactive in the other large screens. Only some compounds are listed: those with a hit (about 21% of all), similar ones and a draw of the others. Unless noted, calls follow the shape of the dose curve; as a rule, active = well fitted inhibition curve with a large enough effect; inconclusive = small, poorly fitted or top-dose-only effect, or another doubt; inactive = no such curve, though single readings can be large or run the other way.

CCCn1c(/C=C/c2ccco2)nc2ccccc21	Pf growth 96h inconclusive
O=C(COC(=O)c1cccnc1Cl)Nc1ccc2c(c1)OCCO2	Shiga inhibitor 115, Cycloheximide cs 49
COCCNC(=O)COC(=O)c1cccnc1SC	none (no result: NS1 inh)
COc1ccc(N2CCN(C(=O)c3ccc(NS(=O)(=O)c4cccs4)cc3)CC2)cc1	Shiga inhibitor 63, Pf growth 48h inconclusive, Cycloheximide cs 27, Pf growth 96h inconclusive (no result: NS1 inh)
O=C(Nc1cccc(O)c1)c1cccc(S(=O)(=O)N2CCCC2)c1	none
Cc1ccc(N/C=C/C(=O)C(C)(C)C)c(O)c1	Shiga inhibitor 68, Cycloheximide cs 62, Pf growth 96h inconclusive (no result: Pf growth 48h)
COc1ccc(N2CCCn3c2nc2c3c(=O)n(Cc3ccccc3F)c(=O)n2C)c(OC)c1	none (no result: Pf growth 48h)
COc1ccc2[nH]cc(/C=N/NS(=O)(=O)c3ccc(C)cc3)c2c1	none
O=C(c1ccco1)N1CCN(Cc2nc3ccccc3c(=O)n2-c2ccc(F)cc2)CC1	Pf growth 96h 9.3µM (no result: Pf growth 48h)
CC(C)C[C@H](NC(=O)CN(C)C(=O)[C@H](Cc1ccccc1)NC(=O)[C@H](Cc1ccccc1)NC(=O)[C@H](CCC(N)=O)NC(=O)[C@H](CCC(N)=O)NC(=O)[C@@H]1CCCN1C(=O)[C@H](CCCCN)NC(=O)[C@@H]1CCCN1C(=O)[C@@H](N)CCCN=C(N)N)C(=O)N[C@@H](CCS(C)(=O)=O)C(N)=O	none (no result: Pf growth 48h, NS1 inh, Pf growth 96h)
COc1ccc(-c2cc(-c3cc(F)ccc3O)[nH]n2)cc1OC	Shiga inhibitor 78.1, Cycloheximide cs 37.7, Pf growth 96h inconclusive
CN(C)c1ccc(C(=O)c2ccc(N(C)C)c3ccccc23)cc1	Shiga inhibitor 68, Pf growth 48h inconclusive, Cycloheximide cs 25
O=C(NCC(=O)N(Cc1ccccc1)C(C(=O)NCC1CCCO1)c1ccccc1)c1ccco1 (stereo not given)	none
Cc1nn(Cc2ccccc2)c(Cl)c1C(=O)NCCc1ccccc1	Shiga inhibitor 60, Cycloheximide cs 56
CCN(CC)Cc1c(O)ccc2c(=O)c(-c3ccc4c(c3)OCCO4)coc12	Pf growth 48h inconclusive, Pf growth 96h inconclusive
Cc1noc(C)c1COc1ccccc1C(=O)N(C)Cc1ccco1	none (no result: Shiga inhibitor, Cycloheximide cs, NS1 inh)
Cc1ccc(SCC(=O)c2c(C)nc3ccccn23)cc1	Shiga inhibitor 62, Cycloheximide cs 31 (no result: NS1 inh)
O=C(COc1cccc2ccccc12)N/N=C/c1ccc(Sc2nc3ccccc3s2)o1	Pf growth 48h inconclusive (no result: Pf growth 96h)
COc1ccc(CN(C)CC(=O)Nc2ccccc2C(=O)NC2CC2)cc1OC	none (no result: Shiga inhibitor, Cycloheximide cs, NS1 inh)
O=C(CCN1C(=O)/C(=C/c2ccccc2)SC1=S)NC1CCS(=O)(=O)C1 (stereo not given)	Pf growth 48h inconclusive, Pf growth 96h 13.1µM
CCn1c(C)nc([N+](=O)[O-])c1Sc1ccc(F)cc1	Pf growth 48h inconclusive, Pf growth 96h 10µM
Cc1ccc(-n2nnnc2SCC(=O)N2CCc3ccccc3C2)cc1	none
CCOc1ccc(N/C=C/C(=O)c2ccc(OC)cc2)c([N+](=O)[O-])c1	Shiga inhibitor 132, Cycloheximide cs 39
Cc1cc(C)c(C(=O)N2CCCC(Nc3ccc(F)cc3)C2)o1 (stereo not given)	none
C/C(=N\NC(=O)c1ccc(C)cc1)c1c(C)[nH]n(-c2ccccc2)c1=O	Cycloheximide cs 30, Pf growth 96h 15µM
CC(=O)N1N=C(c2ccc3nccnc3c2)CC1c1ccccc1 (stereo not given)	none
CC(=O)NCCc1nc2ccccc2n1CCOc1cccc(C)c1	Pf growth 48h inconclusive, Pf growth 96h inconclusive
CNC(=S)NC1CC2CCC(C1)N2Cc1ccccc1 (stereo not given)	none
O=C1CCCN1CC(O)CS(=O)(=O)c1ccc(Cl)cc1 (stereo not given)	none
O=C(CSc1nn(-c2ccc(Cl)cc2)c(=S)s1)NCC1CCCO1 (stereo not given)	Pf growth 48h inconclusive, Pf growth 96h inconclusive (no result: NS1 inh)
COc1ccc(Oc2ccc(N/C=C/C(=O)C(C)(C)C)cc2)cc1	Shiga inhibitor 39, Cycloheximide cs 25 (no result: NS1 inh)
COc1ccc(-c2nnc(SCC(=O)N3c4ccccc4Sc4ccccc43)o2)cc1	none
CCOc1cc(/C=N/NC(=O)C(=O)N2CCCC2)ccc1O	none
O=C(O)c1cccc(-c2nc(-c3ccccc3C(F)(F)F)no2)c1	Pf growth 48h 4.1µM, Pf growth 96h inconclusive (no result: Shiga inhibitor, Cycloheximide cs, NS1 inh)
Cc1ccc(-n2nnnc2SCC(=O)NCC2(N3CCOCC3)CCCCC2)c(C)c1	Pf growth 48h 13µM, Pf growth 96h inconclusive (no result: Shiga inhibitor, Cycloheximide cs, NS1 inh)
N#Cc1cccc(C(c2nnnn2C2CCCC2)N2CCCCCC2)c1 (stereo not given)	Pf growth 48h inconclusive, Pf growth 96h 11.7µM
CCC1CCCCN1C(=O)c1ccc2nc(Cc3ccc(OC)cc3)oc2c1 (stereo not given)	Shiga inhibitor 77.5, Pf growth 48h inconclusive, Cycloheximide cs 35.5
Cc1ccc(C(=O)NCC(=O)OCC(=O)c2ccc3c(c2)NC(=O)CO3)cc1	none
O=[N+]([O-])c1ccc(O)c(Nc2ncnc3ccccc23)c1	Pf growth 48h inconclusive, Cycloheximide cs 17
COC(=O)N/N=C(\CCC(=O)O)c1cccs1	Cycloheximide cs 15
O=C(NC1CC(=O)c2sccc21)c1ccc(Cl)cc1Cl (stereo not given)	Cycloheximide cs 32
Cc1sc(N)c(C(=O)c2ccccc2Cl)c1C	none
COc1ccc(C)cc1N/C(N)=N/c1nc(C)cc(C)n1	Pf growth 48h 12µM, Pf growth 96h inconclusive (no result: NS1 inh)
NC(=O)Cn1c(=O)n(Cc2ccccc2)c(=O)c2cccnc21	none
COc1ccc(Br)cc1/C=N/NC(=O)c1ccc(OC)c(OC)c1	Pf growth 48h 4.1µM
COc1ccccc1CC(=O)NNC(=O)c1cccs1	Pf growth 96h 0.26µM
O=C(/C=C/N1CCOCC1)c1coc2ccccc12	Shiga inhibitor 63, Cycloheximide cs 35
CCc1cccc(N=c2c([N+](=O)[O-])nn(-c3ccc4c(c3)OCCO4)n2O)c1	Shiga inhibitor 71 (no result: NS1 inh)
O=C(NC1CCc2ccccc21)c1cc(COc2c(F)cccc2F)on1 (stereo not given)	Cycloheximide cs 21
COc1cc(-c2cc(=O)c3ccccc3o2)ccc1O	Shiga inhibitor 61, Cycloheximide cs 37
O=c1[nH]ncc(N/N=C\c2cccs2)c1Cl	none (no result: NS1 inh)
CCCC(=O)Nc1nc(C(=O)OCC)cs1	Cycloheximide cs 18
COc1cccc(CN(C(=O)c2cc3ccccc3oc2=O)C2CCS(=O)(=O)C2)c1 (stereo not given)	Shiga inhibitor 79.2, Cycloheximide cs 42.4, NS1 inh inconclusive, Pf growth 96h 6.57µM
O=C(CN1CCC(C(=O)c2ccc(Cl)cc2)CC1)Nc1ccc2c(c1)OCCO2	Cycloheximide cs 16.9
CCN(CC(=O)Nc1c(F)cccc1F)C(=O)CCN1C(=O)C2CCCCC2C1=O (stereo not given)	Pf growth 48h inconclusive (no result: Shiga inhibitor, Cycloheximide cs, NS1 inh)
COC(=O)C1CCN(CC(=O)NC(=O)NC2CCCCC2)CC1	none (no result: NS1 inh)
O=C(Nc1ccc(Cl)cn1)c1cc2ccccc2o1	Shiga inhibitor 104.5, Cycloheximide cs 65.6 (no result: Pf growth 96h)
